# Values joined by “and” are separate entries in the source; they are usually repeats but may differ in a detail not shown here. Equal values may be shown once. Inconclusive results are not listed. Active and inactive are the calls of the source. Unless noted, cut-off not given; nearly all actives show AC50 up to about 30 µM. Where a SMILES comes first, the peptide text is derived from it. [ ]: non-standard residue; d: D form. The star is where a group is joined. Sta = CC(C)C[C@H](N)[C@@H](O)CC(=O)O; Isovaleryl = CC(C)CC(=O)*
# Key:
# [1] = viability loss in pontine glioma line – cell-based, SU-DIPG-IV, MIPE4.0, CellTiter-Glo, qHTS, dose response (AID 1347063); conditions: CellTiter-Glo ATP luminescence;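 further: compound exposure lasted 48 hours before the viability readout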
# [2] = viability loss in pontine glioma line – cell-based, SU-DIPG-XXV, MIPE5.0, CellTiter-Glo, qHTS, dose response (AID 1347065; cut-off not given, nearly all actives have AC50 up to about 26 µM;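 further: cells exposed to compound for 48 hours before ATP readout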); conditions: CellTiter-Glo ATP luminescence
# [3] = growth inhibition of DIPG cells – cell-based, MIPE4.0 library, CellTiter-Glo luminescence, qHTS (AID 1347066); conditions: SU-DIPG-VI viability, CellTiter-Glo ATP luminescence;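 further: cells exposed to compound for 48 hours before readout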
# [4] = JHH-DIPG-1 glioma cell viability, MIPE5.0 library, CellTiter-Glo luminescence, qHTS (AID 1347067; cut-off not given, nearly all actives have AC50 up to about 26 µM;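 further: cells exposed to compound for 48 hours before readout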); conditions: JHH-DIPG-1 glioma viability, CellTiter-Glo ATP luminescence
# [5] = viability loss in pontine glioma line – cell-based, SU-DIPG-XIII, MIPE5.0, CellTiter-Glo, qHTS, dose response (AID 1347064; cut-off not given, nearly all actives have AC50 up to about 23 µM;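 on AC50: cells exposed to compound for 48 hours before the viability read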); conditions: CellTiter-Glo ATP luminescence
# [6] = compounds altering HSF1 focus formation in cells – imaging, Selleck Cancer Library (AID 1347162; in the data active means plate-normalised HSF1 focus index below about 0.46); conditions: human cells, HSF1 nuclear foci imaging, at 10 µM; SSMD: measured here: HSF1 foci SSMD mean; cell count: measured here: cell number; plate-normalised HSF1 focus index: stronger effect = lower value
# [7] = blockers of cellular phospholipid synthesis – cell-based, LOPAC library, screen 4, primary screen (AID 1347384; call rule not given here); conditions: animal cells, phospholipid biosynthesis inhibition screen; at 10 µM
# [8] = compounds altering viability of human ES cells (AID 493140; call rule not given here;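 further: cells exposed to compounds for four days before counting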); conditions: human embryonic stem cell survival screen; stronger effect = higher value
# [9] = compounds altering circadian rhythm period length – cell-based, LOPAC library, luminescence reporter (AID 2774; call rule not given here;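 further: values are relative to mean of DMSO wells on each plate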); conditions: circadian reporter cells, at 7 µM, actives lie on both sides
# [10] = test system: Hepatitis C virus NS3 helicase; assay: blockers of NS3h binding to ssDNA – biochemical, fluorescence polarization, LOPAC1280 library, primary screen (AID 687035; in the data active means inhibition above about 37%); conditions: Purified HCV NS3 helicase, Cy5-dT15 ssDNA binding fluorescence polarization; stronger effect = higher value; concentration not given here
# [11] = compounds altering Cy5-DNA-NS3h complex signal – biochemical, LOPAC1280, artefact control for HCV NS3 helicase inhibitor project (AID 687037; call rule not given here); conditions: Cy5-DNA-NS3h complex fluorescence interference counterscreen
# [12] = growth inhibition, single agent or in combination, cell-based, chromothripsis tumors, cisplatin or BGB combos (AID 1671449; in the data active means inhibition above about 80%;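 further: cells exposed for 96 hours; 0% = vehicle DMSO and 100% = killing by high DMSO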); conditions: LFS_MB_P medulloblastoma cells
# [13] = growth inhibition, single agent and combos, cell-based, chromothripsis tumors, cisplatin or BGB combos (AID 1671450; in the data active means inhibition above about 80%;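 further: cells exposed to compound for four days; 0% = vehicle DMSO and 100% = cell killing by high DMSO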); conditions: HDN33 neuroblastoma cells, stronger effect = higher value
# [14] = growth inhibition, single agents and combos, ICB984, cell-based, cisplatin or BGB combos, synergistic combos for chromothripsis tumors (AID 1671451; call rule not given here;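 further: cells exposed for 96 hours before readout; 0% = vehicle DMSO and 100% = killing by high DMSO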); conditions: ICB984 medulloblastoma cells, drug combinations, stronger effect = higher value
# [15] = growth inhibition, single agents and combos, HTB85, cell-based, BGB or cisplatin IC20 combos, synergistic combos for chromothripsis tumors (AID 1671453; in the data active means inhibition above about 80%;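 further: cells exposed for 96 hours before readout; 0% = vehicle DMSO and 100% = high DMSO killing control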); conditions: HTB85 osteosarcoma cells, drug combinations, stronger effect = higher value
# [16] = growth inhibition, MDA-MB-436, cell-based, BGB or cisplatin combos, synergistic combos for chromothripsis tumors (AID 1671458; call rule not given here;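 further: cells exposed for 96 hours; 0% = vehicle DMSO and 100% = killing by high DMSO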); conditions: MDA-MB-436 breast carcinoma growth inhibition, drug combinations, stronger effect = higher value
# [17] = BT084 cell growth, single and combined drugs, ICGC_MB145, cisplatin and BGB IC40 combos (AID 1671461; in the data active means inhibition above about 80%;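 further: cells exposed to drugs for 96 hours; 0% = vehicle DMSO and 100% = high DMSO full killing control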); conditions: BT084 medulloblastoma cells, drug combinations, stronger effect = higher value
# [18] = RCMB18 cell growth, single agent and combined, cisplatin and BGB IC40 combos (AID 1671462; in the data active means inhibition above about 80%;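 further: cells exposed to compound for four days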); conditions: RCMB18 medulloblastoma cells, stronger effect = higher value
# [19] = CRL1545 cell growth, single agent and combined, cisplatin and BGB IC20 combos (AID 1671464; in the data active means inhibition above about 80%;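 further: cells exposed to compound for 96 hours before readout; 0% = vehicle DMSO and 100% = high DMSO killing control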); conditions: CRL1545 osteosarcoma cells, stronger effect = higher value
# [20] = measured here: with BGB IC20 combination, at 0.5 µM
# [21] = measured here: with cisplatin IC20 combination, at 0.5 µM
compound,measurement,setting,value
O=C(O)C(=O)Nc1cccc(-c2nn[nH]n2)c1,outcome,[1],inactive
same,outcome,[2],inactive
same,outcome,[3],inactive
same,outcome,[4],inactive
CC(C)OC(=O)C(C(=O)OC(C)C)=C1SC=CS1,outcome,[1],inactive
C[C@H]1C[C@H]2[C@@H]3CCC4=CC(=O)C=C[C@]4(C)[C@H]3C(=O)C[C@]2(C)[C@@]1(O)C(=O)CO,outcome,[1],inactive
same,outcome,[2],inactive
same,outcome,[3],inactive
same,outcome,[4],inactive
C[C@@H](NCCCc1cccc(C(F)(F)F)c1)c1cccc2ccccc12,outcome,[1],inactive
same,AC50,[5],18.6 µM (active)
same,AC50,[2],14.8 µM (active)
same,outcome,[3],inactive
same,AC50,[4],16.6 µM (active)
CC(C)C[C@H](NC(=O)[C@H](Cc1ccccc1)NC(=O)c1cnccn1)B(O)O,AC50,[1],0.00833 µM (active)
same,AC50,[2],0.00662 µM (active)
same,AC50,[3],0.0264 µM (active)
same,AC50,[4],0.0263 µM (active)
same,SSMD,[6],3.94
same,cell count,[6],7530
same,plate-normalised HSF1 focus index,[6],1.14 (inactive)
CCN(CC)CCNC(=O)c1c(C)[nH]c(/C=C2\C(=O)Nc3ccc(F)cc32)c1C,AC50,[1],9.59 µM (active)
same,AC50,[5],7.42 µM (active)
same,AC50,[2],4.17 µM (active)
same,AC50,[3],21.5 µM (active)
same,AC50,[4],3.72 µM (active)
same,SSMD,[6],-0.842
same,cell count,[6],6750
same,plate-normalised HSF1 focus index,[6],0.967 (inactive)
same,outcome,[7],inactive
CC(C)CC(=O)N[C@H](C(=O)N[C@H](C(=O)N[C@@H](CC(C)C)[C@@H](O)CC(=O)N[C@@H](C)C(=O)N[C@@H](CC(C)C)[C@@H](O)CC(=O)O)C(C)C)C(C)C (Isovaleryl-VV[Sta]A[Sta]-OH),outcome,[1],inactive
same,outcome,[5],inactive
same,outcome,[2],inactive
same,outcome,[3],inactive
same,outcome,[4],inactive
NS(=O)(=O)c1cc(Cl)c(Cl)c(S(N)(=O)=O)c1,survival,[8],2 (inactive)
same,outcome,[1],inactive
same,outcome,[2],inactive
same,outcome,[3],inactive
same,outcome,[4],inactive
CCOC(=O)[C@H](CCc1ccccc1)N[C@H]1CS[C@H](c2cccs2)CN(CC(=O)O)C1=O,AC50,[1],1.87 µM (active)
same,outcome,[5],inactive
same,outcome,[2],inactive
same,outcome,[3],inactive
same,outcome,[4],inactive
CCC(C)(Oc1ccc(C2(c3ccc(OC(C)(CC)C(=O)O)cc3)CCCCC2)cc1)C(=O)O (stereo unspecified),outcome,[1],inactive
same,outcome,[5],inactive
same,outcome,[2],inactive
same,outcome,[3],inactive
same,outcome,[4],inactive
CC(=O)SC[C@@H](C)C(=O)N1CCC[C@H]1C(=O)N[C@@H](Cc1ccccc1)C(=O)O,outcome,[1],inactive
same,outcome,[3],inactive
same,outcome,[4],inactive
Nc1ccn(C2CO[C@H](CO)O2)c(=O)n1 (stereo partly specified),outcome,[1],inactive
same,outcome,[5],inactive
same,outcome,[2],inactive
same,outcome,[3],inactive
same,outcome,[4],inactive
CNCCC(Oc1ccccc1OC)c1ccccc1 (stereo unspecified),period change,[9],-0.31 h (inactive)
same,survival,[8],0.917 (inactive)
same,inhibition,[10],-6% (inactive)
same,fluorescence ratio (interference),[11],0.9 (inactive)
same,outcome,[7],inactive
CCCCCOC(=O)Nc1nc(=O)n([C@@H]2O[C@H](C)[C@@H](O)[C@H]2O)cc1F,outcome,[1],inactive
same,outcome,[5],inactive
same,outcome,[3],inactive
same,outcome,[4],inactive
same,SSMD,[6],2.2
same,cell count,[6],7640
same,plate-normalised HSF1 focus index,[6],1.08 (inactive)
same,inhibition,"[12]; at 0.5 µM, stronger effect = higher value",1.4% (inactive) and -21.9% (inactive)
same,inhibition,"[12]; measured here: combination with BGB IC20, at 0.005 µM",-14.6% and -21.7%
same,inhibition,"[12]; measured here: combination with BGB IC40, at 0.005 µM",-20.4% and -20.9%
same,inhibition,"[12]; measured here: combination with BGB IC40, at 0.05 µM",-19.6% and -29%
same,inhibition,"[12]; measured here: combination with cisplatin, at 0.5 µM, stronger effect = higher value",-27.7% and -33.8%
same,inhibition,"[12]; measured here: combination with cisplatin, at 5 µM, stronger effect = higher value",-25.5% and -51.4%
same,inhibition,"[13]; BGB combo, at 5 µM",-43.4% and -24%
same,inhibition,[13]; at 0.5 µM,-46.5% (inactive) and -7.86% (inactive)
same,inhibition,"[13]; cisplatin combo, at 5 µM",-42.6% and -1.99%
same,inhibition,[13]; [20],-56.7% and -7.65%
same,inhibition,[13]; [21],-38% and 1.73%
same,inhibition,"[13]; single agent, at 5 µM",-49.4% and -2.05%
same,inhibition,"[14]; BGB IC20 combo, at 0.005 µM",4.24% and 4.65%
same,inhibition,"[14]; BGB IC40 combo, at 0.005 µM",-24.4% and -11%
same,inhibition,"[14]; BGB IC40 combo, at 0.05 µM",-29.4% and -22.1%
same,inhibition,[14]; at 0.5 µM,-39.5% (inactive) and -17.6% (inactive)
same,inhibition,"[14]; cisplatin combo, at 0.05 µM",-33% and -26.5%
same,inhibition,"[14]; cisplatin combo, at 0.5 µM",-46.4% and -4.14%
same,inhibition,"[14]; cisplatin combo, at 5 µM",-48.1% and -27.4%
same,inhibition,"[14]; measured here: 5 uM single agent, at 5 µM",-17.2% and -23.5%
same,inhibition,[15]; at 0.5 µM,-24.5% (inactive) and -10.3% (inactive)
same,inhibition,"[15]; measured here: with BGB IC20, at 0.5 µM",-20% and -11.5%
same,inhibition,"[15]; measured here: with BGB IC20, at 5 µM",-100% and -18.6%
same,inhibition,"[15]; measured here: with cisplatin IC20, at 0.5 µM",-35.2% and -21.3%
same,inhibition,"[15]; measured here: with cisplatin IC20, at 5 µM",-30% and -33.3%
same,inhibition,"[15]; single agent, at 5 µM",-21% and -4.05%
same,inhibition,[16]; at 0.5 µM,-36.5% (inactive) and -2.12% (inactive)
same,inhibition,"[16]; measured here: BGB combination, at 0.5 µM",-31.4% and -6.87%
same,inhibition,"[16]; measured here: BGB combination, at 5 µM",-29.8% and -7.46%
same,inhibition,"[16]; measured here: cisplatin combination, at 0.5 µM",-50.7% and -2.06%
same,inhibition,"[16]; measured here: cisplatin combination, at 5 µM",-40.9% and -28%
same,inhibition,[17]; at 0.5 µM,-20.5% (inactive) and -7.04% (inactive)
same,inhibition,"[17]; cisplatin combination, at 0.5 µM",-5.51% and -26.5%
same,inhibition,"[17]; cisplatin combination, at 5 µM",-19.4% and -8.1%
same,inhibition,"[17]; measured here: BGB IC40 combination 0.05 uM, at 0.05 µM",-7.71% and -17.1%
same,inhibition,"[17]; single agent, at 5 µM",-28.9% and -3.19%
same,inhibition,[18]; at 0.5 µM,-0.93% (inactive) and -5.48% (inactive)
same,inhibition,"[18]; cisplatin combo, at 5 µM",-35.1% and -36.1%
same,inhibition,"[18]; measured here: BGB IC40 combination, at 0.05 µM",-29.7% and -0.207%
same,inhibition,"[18]; measured here: combination with cisplatin, at 0.5 µM",-33.1% and 15.5%
same,inhibition,"[18]; single agent, at 5 µM",-11.2% and -19.2%
same,inhibition,[19]; at 0.5 µM,-52.6% (inactive) and -13.7% (inactive)
same,inhibition,[19]; [20],-42.3% and -20.5%
same,inhibition,[19]; [21],-61.3% and -12%
same,inhibition,"[19]; single agent, at 0.05 µM",-66.9% and -17.4%
same,inhibition,"[19]; single agent, at 5 µM",-52.4% and -6.48%
Cc1oc(=O)oc1CN1CCN(c2cc3c(cc2F)c(=O)c(C(=O)O)c2n3C(C)S2)CC1 (stereo unspecified),outcome,[1],inactive
same,outcome,[5],inactive
same,outcome,[2],inactive
same,outcome,[3],inactive
same,outcome,[4],inactive
COc1ccc2cccc(CCNC(C)=O)c2c1,outcome,[1],inactive
same,outcome,[5],inactive
same,outcome,[2],inactive
same,outcome,[3],inactive
same,outcome,[4],inactive
same,outcome,[7],inactive
CCOC(=O)c1c(C)n(C)c2ccc(O)cc12,outcome,[1],inactive
same,outcome,[3],inactive
O=C(Nc1ccc(S(=O)(=O)N2CCOCC2)cc1)c1cc(Cl)ccc1NS(=O)(=O)c1ccc(Cl)s1,outcome,[2],inactive
same,outcome,[4],inactive

# Source: PubChem BioAssay
